p53 reactivator = qHTS assay for re-activators of p53 using a Luc reporter | H1299 p53-A138V BP100-luciferase reporter, luminescence, 24 h | Potency, µM (highest dose often 92.2 µM), actives largely listed as activators | 320,000 compounds, 0.063% hits; also: nearly all actives have a fitted effect of over 45% in size
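p53-null H1299 cells stably carrying temperature-sensitive p53-A138V and a BP100-luciferase reporter were pinned with compounds (4-point, 1:5 series) and held 24 hrs at 37 deg C. Luminescence was read 10 min after detection reagent.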
BRCA1 expr up = qHTS Assay to Identify Small Molecule Activators of BRCA1 Expression; MCF7-BRCA1-FFLuc reporter, luminescence, 48 h; response scale: scaled: vehicle 0%, 10 µM genistein 100%; Potency, µM (highest dose often 46.1 µM), most hits filed as activators; 380,000 compounds, 1.1% hits; also: nearly all actives have a fitted effect of over 80% in size
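Reporter cells (MCF7, BRCA1 promoter-firefly luciferase) received library compounds across a concentration series for 48 h. End-point luminescence was measured and concentration-effect curves derived after normalization.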
uPA surface inh = qHTS for Inhibitors of Cell Surface uPA Generation | 330,000 compounds, 0.31% hits | cell surface uPA generation assay, qHTS | Potency, µM (titrated, usually from 38.3 µM), most hits filed as inhibitors; active = well fitted inhibition curve with a large enough effect; inconclusive = small, poorly fitted or top-dose-only effect; inactive = no such curve, though single readings can be large or run the other way; tested in mouse RAW 264.7 cells; also: nearly all actives have a fitted effect of over 55% in size
TCR activator = Activators of T cell receptors: qHTS campaign; primary human leukocytes, anti-CD3, IL-2 HTRF, 48 h; Potency, µM (doses to about 9.22 µM), actives largely listed as activators; 330,000 tested, under 10 active
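1) Mix primary human leukocytes, a-CD3 beads and compound. 2) Incubate 48 hr. 3) Add HTRF IL-2 reagents (a-IL-2-K, a-IL-2-d2).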
IL-2 act = qHTS of IL-2 Activators; IL-2 activation reporter assay, cell-based qHTS; stimulated with anti-CD3/CD4/CD28 beads; in transgenic mouse T cells; activation, % (series mostly up to about 46 µM); 360,000 compounds, 0.065% hits; AID 652025, 2013; in the data active = activation above about 50%; inconclusive = mostly about 30% to 49%
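EGFP and DsRed fluorescence is measured by plate cytometry in unstimulated transgenic mouse T cells exposed to compound for 60 minutes, then stimulated 18 hours at 37 degrees C with anti-CD3/anti-CD4 beads plus anti-CD28.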
Hits are given with their value; n = inactive; u = inconclusive; x = no result shown; ! = not active in a repeat. The list is not random: actives were taken first. Their share in the collection is about 1.4%. Unless noted, calls follow the shape of the dose curve; as a rule, active = well fitted curve in the direction sought with a large enough effect; inconclusive = small, poorly fitted or top-dose-only effect, or another doubt; inactive = no such curve, though single readings can be large; an effect the other way counts as inactive or inconclusive.

SMILES	p53 reactivator	BRCA1 expr up	uPA surface inh	TCR activator	IL-2 act
Cc1cc(C)cc(N=Cc2[nH]c3ccc(Br)c(Cl)c3c2O)c1	n	n	n	n	54
CCCN1CNc2c(c(=O)[nH]c(=S)n2CCc2cc(C)ccc2C)C1	x	n	x	x	x
O=C(Nc1nnc([C@@H]2C[C@H](O)[C@@H](CO)O2)s1)Nc1ccccc1F	x	6.31µM	x	x	n
COc1cc(C)ccc1OCc1cc(C(=O)N(C)CCCN2CCOCC2)no1	u	7.9µM	n	n	n
COC(=O)c1ccc(/C(O)=C(\C#N)c2nc3ccccc3s2)cc1	u	5.01µM	n	n	n
CC(Sc1ccccc1F)C(=O)Nc1ccc2c(c1)OCCO2 (centres undefined)	u	11µM	n	n	n
Cc1cc(N=NC(=O)c2ccccc2O)c2ccccc2c1O	u	5.6µM	n	n	n
N#CC(C(=O)OC1CCCCC1)c1nc2ccccc2nc1N1CCOCC1 (centres undefined)	n	n	n	n	70
Cc1ccc(-n2ncc3c(SCc4ccccc4)ncnc32)cc1	u	4.5µM	n	n	n
CCOc1ccc(N=C(/C(C(=O)C(=O)N2CCOCC2)=C(\O)c2ccccc2)c2ccccc2)cc1	u	7.94µM	n	n	n
NC(=O)CSc1nc2c(oc3ccccc32)c(=O)n1-c1ccccc1F	x	n	x	x	x
CCOC(=O)c1ccc(NC(=O)Nc2ccccn2)cc1	n	5.01µM	n	n	n
CCOC(=O)c1nnc2c(-c3ccc(Cl)cc3)c(C)nn2c1C	x	n	x	x	x
COc1ccc(-c2noc(-c3cccnc3)n2)cc1OC	n	7.94µM	n	n	n
COc1cc(/C=N/n2cnnc2)ccc1OCc1ccc(C)cc1	n	10µM	n	n	n
COc1cccc(/C=C/C(=O)OCC(=O)NCCC2=CCCCC2)c1OC	n	n	n	n	n
C/C(=N\NC(=O)c1csc(C)c1C)c1ccco1	7.94µM	n	n	n	n
C/C(=N/NC(=O)c1cccs1)c1ccco1	u	12.6µM	n	n	n
O=[N+]([O-])c1ccccc1/C=C/C=N/N1CCCCC1	u	2.8µM	x	n	n
COc1ccc(/C=N/Nc2nncc3ccccc23)cc1	u	n	n	n	n
CCCCSCCCNC(=O)c1cn(CC)c2ccc(S(=O)(=O)N(C)C3CCCCC3)cc2c1=O	x	n	x	x	x
Cc1ccc(N(C)S(=O)(=O)c2ccc(-c3cc(C)no3)s2)cc1	n	n	2.24µM	n	n
O=C(Nc1ccc2c(c1)C(=O)c1ccccc1-2)c1ccccc1	x	2.82µM	n	n	n
O=C(/C=C/c1cccc2ccccc12)NCCC1=CCCCC1	u	11µM	n	n	n
Cc1ccc(S(=O)(=O)Nc2c(C)n(C)n(-c3ccccc3)c2=O)cc1C(=O)OC(C)C(=O)N(C)c1ccccc1 (centres undefined)	n	n	n	n	n
SMILES	p53 reactivator	BRCA1 expr up	uPA surface inh	TCR activator	IL-2 act
CCOc1c2c(c(-c3ccc4c(c3)OCO4)c3cc(OC)c(OC)cc13)C(=O)OC2	x	n	x	x	x
O=C(CN1CCCN(Cc2ccc(F)cc2Cl)C1=O)NC1CCCCCC1	n	n	x	n	n
Clc1nc(-c2ccccn2)nc2scc(-c3ccccc3)c12	11µM	n	10µM	n	n
CCn1ccc2cc(S(=O)(=O)N3CCCN(C(=O)Nc4ccccc4F)CC3)ccc21	x	n	x	x	x
C=CCn1c(-c2ccc(N)cc2)nc2ccccc21	u	n	n	n	n
Cc1ccc(S(=O)(=O)C2CCN(c3nc(-c4cccs4)nc4ccccc34)CC2)cc1	x	n	x	x	x
Cc1ccccc1NC(=O)COC(=O)c1ccccc1OCC(=O)Nc1ccc(Br)cc1	x	n	x	x	x
CCOC(=O)CSc1ncnc2c1cnn2-c1ccc(C)cc1	n	n	n	n	n
O=C(O)c1ccc2c(ccc3nn(-c4ccc(/C=C/c5ccc(-n6nc7ccc8cc(C(=O)O)ccc8c7n6)cc5[S+](=O)([O-])[O-])c([S+](=O)([O-])[O-])c4)nc32)c1	x	n	x	x	x
COc1ccc(OC)c(C2=NOC(C(=O)NCc3cccnc3)C2)c1 (centres undefined)	n	n	n	n	n
CCC(=O)N1CCc2cc(Br)cc(S(=O)(=O)NCCc3ccccc3Cl)c21	x	n	x	x	x
CS(=O)(=O)N1CCN(/[N+]([O-])=N/Oc2ccc([N+](=O)[O-])cc2[N+](=O)[O-])CC1 (tested in a mixture with another compound)	x	n	x	x	x
COc1ccc(-c2ccc(NC(=O)c3ccc(Br)o3)cc2)nn1	n	3.98µM	n	n	n
Cc1ccc(NC(=O)Cc2ccc(NC(=O)N3CCCCc4ccccc43)cc2)cc1Cl	x	n	x	x	x
N/C(=N\OC(=O)Oc1ccccc1)c1cccc([N+](=O)[O-])c1	n	n	n	n	n
CCOc1ccc(NC(=O)c2cc3ccccc3cc2OC)cc1	n	n	n	n	n
COc1ccc2c(c1)c(N1CCCC1=O)c(C(=O)Nc1cc(C)c(Cl)cc1OC)n2C	x	n	x	x	x
CCOc1ccccc1NC(=O)Cn1c(=O)ccc2cc(S(=O)(=O)N3CCCC3)ccc21	x	n	x	x	x
O=C(C[n+]1ccc(Cl)c2ccc(Cl)cc21)c1ccc(F)cc1	x	n	x	x	x
CCc1ccc(CN(C)C(=O)c2cc(COc3ccc(OC)cc3Cl)on2)nc1	n	8.9µM	n	n	n
Cn1cccc1C(=O)C(=O)Nc1ccccc1	n	7.08µM	n	n	n
Cc1cccc(NC(=O)Nc2cc(C)cc(C)n2)c1	n	3.55µM	n	n	n
Cc1c(Cl)cccc1NC(=O)CN1C(=O)c2ccccc2Sc2ncccc21	x	n	x	x	x
Cc1ccc(/C=N/NC(=O)c2cccs2)cc1[N+](=O)[O-]	n	12.6µM	n	n	n
O=C1CCCc2cc(S(=O)(=O)NCC3CCC(C(=O)Nc4ccccc4F)CC3)ccc2N1 (centres undefined)	x	n	x	x	x
SMILES	p53 reactivator	BRCA1 expr up	uPA surface inh	TCR activator	IL-2 act
CC(=O)NC(c1cccc(F)c1)c1nc(-c2cc3ccccc3o2)cs1 (centres undefined)	x	n	x	x	n
COc1ccc(CCNc2ncnc3cc(OC)c(OC)cc23)cc1OC	n	n	n	n	n
COc1cc2c(NC3CCN(C)CC3)nc(N3CCCN(C)CC3)nc2cc1OCCCCCN(C)C	x	n	x	x	x
O=C(CNc1ccccc1)N/N=C/c1ccc2c(c1)OCO2	u	n	n	n	n
COc1cc(C(=O)NC(=S)NNC(=O)c2cnccn2)cc(OC)c1OC	n	n	10µM	n	n
CC(C)(C)CC(=O)Nc1ccc(Nc2ccccc2)cc1	u	6.3µM	n	n	n
COc1cccc(CCNC(=O)Cn2c(-c3cccs3)cc3ccccc32)c1	x	n	x	x	x
COc1ccccc1OCc1cc(-c2ccccc2)no1	u	2.82µM	n	n	n
CC1CCc2c(sc(NC(=O)c3cccs3)c2C(=O)O)C1 (centres undefined)	u	n	3.98µM	n	n
COc1ccc(C(=O)Cc2cc3ccccc3oc2=O)cc1	u	4.47µM	n	n	n
Cc1ccc(CN=C2Nc3ccccc3CS2)cc1	n	u	x	n	n
O=C(Nc1ccc(F)cc1F)c1ccc2ncsc2c1	u	5µM	n	n	n
O=C(NC(=S)NCCc1ccccc1)C1CCCCC1	u	n	n	n	n
O=C(Nc1ccc2nc3n(c(=O)c2c1)CCCC3)c1ccccc1F	n	u	n	n	n
